These results are taken from PubChem BioAssay (EPA / NIEHS).

Where “and” joins values, the source holds several entries; their conditions need not be identical. Identical values can stand only once. Calls of active or inactive are those of the source. The calls were made as follows: active = hit-call score of the fitted dose curve at least 0.9, where 1 is the maximum; inactive = score below 0.9.

The assay relates to TTR (gene 7276). The assay can be described thus: CCTE_GLTED_hTTR_0.125uM: CCTE's human Transthyretin (hTTR) Inhibition Assay, with 0.125uM TTR, Great Lakes Toxicology and Ecology Division (GLTED) Lab (AID 2284431). The procedure: CCTE_GLTED_hTTR is a cell-free, single-readout assay designed to test the chemicals' ability to displace T4 from the human transthyretin (TTR) protein. TTR (at 0.125uM or 0.5uM) is incubated in presence of test chemical for 2 hours during which disrupting chemicals displace ANSA from the TTR protein. Results read fluorescence at 380 excitation and 475 emission.CCTE_GLTED_hTTR_0.125uM is the assay component measured from the CCTE_GLTED_hTTR assay. It is designed to make measurements of fluorescent polarization, using a form of binding reporter, as detected with Fluorescence signals by Fluorescence technology.Data from the assay component CCTE_GLTED_hTTR_0.125uM was analyzed at the assay endpoint CCTE_GLTED_hTTR_0.125uM in the positive analysis fitting direction relative to DMSO as the negative control and baseline of activity. Using a type of binding reporter, loss-of-signal activity can be used to understand a chemical's ability to displace T4 from transthyretin. To generalize the intended target to other relatable targets, this assay endpoint is annotated to the 'transporter' intended target family, where the subfamily is 'hormone carrier protein'.
Human transthyretin (TTR) assay, developed at Great Lakes Toxicology and Ecology Division (GLTED) within the EPA's Center for Computational Toxicology and Exposure (CCTE), is designed to test the chemicals' ability to displace T4 from the TTR protein. TTR (0.125uM) is incubated in presence of test chemical for 2 hours during which disrupting chemicals displace ANSA from the TTR protein. Results read fluorescence at 380 excitation and 475 emission.
On to `Nc1ccc(N)cc1`, for which the AC50 (in general, the concentration at which the activity in the assay is half-maximal) was 2.42 µM (active).

In the case of `COc1nn(C(=O)NS(=O)(=O)c2ccccc2OC(F)(F)F)c(=O)n1C`, the AC50 is 9.99 µM (active).

`O=C(CBr)c1ccc(O)cc1`: the AC50 is 4.69 µM (active).

Take `CCCCCCCCCCCCOS(=O)(=O)O`: the concentration at half-maximal activity (AC50) was 2.56 µM (active) and 5.11 µM (active).

Consider `Oc1cc(Cl)c(Cl)cc1Cl`, for which the AC50 was 0.114 µM (active).

Consider `O=C1c2ccccc2C(=O)C1C(=O)C(c1ccccc1)c1ccc(Cl)cc1` (configuration not stated), for which the concentration at half-maximal activity (AC50) is 3.48 µM (active).

On to `O=S1(=O)OC(c2cc(Br)c(O)c(Br)c2)(c2cc(Br)c(O)c(Br)c2)c2ccccc21`, for which the AC50 is 0.109 µM (active).

In the case of `Cc1cc(Cl)ccc1OCCCC(=O)O`, the AC50 is 2.64 µM (active).

Regarding `O=C(NC(=O)c1c(F)cccc1F)Nc1cc(Cl)c(OC(F)(F)C(F)C(F)(F)F)cc1Cl` (configuration not stated), the AC50 is 2.76 µM (active).

As to `CCOCn1c(-c2ccc(Cl)cc2)c(C#N)c(Br)c1C(F)(F)F`, the AC50 is 0.0346 µM (active).

`Cc1cc(Cl)ccc1O`: the AC50 is 14.9 µM (active).

`Oc1c(Br)cc(Br)cc1Br`: the AC50 was 0.0287 µM (active).

Regarding `O=[N+]([O-])c1ccc(Cl)c([N+](=O)[O-])c1`, the AC50 was 4.83 µM (active).

In the case of `O=[N+]([O-])c1ccccc1O`, the AC50 was 34.8 µM (active) and 21.1 µM (active).

Consider `CCCCCCCCCCCCc1cccc(S(=O)(=O)O)c1`, for which the AC50 is 6.89 µM (active).

For `CCOP(=S)(OCC)O/N=C(\C#N)c1ccccc1`, the AC50 was 2.07 µM (active).

As for `O=C(O)COc1cc(Cl)c(Cl)cc1Cl`, the AC50 is 0.692 µM (active).
